From PubChem BioAssay (NCATS) come the findings set out here.

Where “and” joins values, the source holds several entries; their conditions need not be identical. Equal entries are not always repeated. Inconclusive results are not listed. Calls of active or inactive are those of the source. Unless noted, the call rests on the fitted dose curve; in most records, active means well fitted curve in the direction sought with a large enough effect; inconclusive means small, poorly fitted or top-dose-only effect, or another doubt; inactive means no such curve, though single readings can be large; an effect the other way counts as inactive or inconclusive.

Assay [1] in a line: qHTS assay for small molecule agonists of the antioxidant response element (ARE) signaling pathway measured by Nrf2-dependant transcriptional activity (AID 720636; active means well fitted curve in the direction sought with a large enough effect in the repeat runs; an effect the other way counts as inactive or inconclusive;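 further: HepG2 cells with an ARE-driven luciferase reporter; % of control where 0% means no effect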). The procedure, abridged: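 Attachment 6 hr at 37 C, then compound versus DMSO vehicle for 16 hr in ARE-luc HepG2 cells (1% dialyzed FBS); luminescence recorded 30 min after ONE-Glo addition at room temperature.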
For orientation: qHTS replaces the single test concentration by a dilution series.

The nature of assay [2]: qHTS assay for small molecule antagonists of the retinoid-related orphan receptor gamma (ROR-gamma) signaling pathway - cell viability counter screen (AID 720652; active means well fitted curve in the direction sought with a large enough effect in the repeat runs; an effect the other way counts as inactive or inconclusive;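 further: compound exposure lasted 16 hr before ATP read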; further: potency means the concentration at half of the fitted maximal effect). The procedure, abridged:
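CHO cells carrying TET-inducible ROR and RORE-luciferase reporter, plated 5 hr, then dosed with compound plus doxycycline. After 16 hr at 37 C, viability read as intracellular ATP by CellTiter-Glo luminescence.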

A short description of assay [3]: qHTS assay for small molecule agonists of the antioxidant response element (ARE) signaling pathway measured by Nrf2-dependant transcriptional activity - cell viability counter screen (AID 720653; active means well fitted curve in the direction sought with a large enough effect in the repeat runs; an effect the other way counts as inactive or inconclusive; further: on the % scale 0 is the no-effect control and ±100 the full control effect). Particulars: ARE-bla HepG2 viability, CellTiter-Glo ATP luminescence, 16 h; max response: stronger effect = lower value. The procedure, abridged: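 ARE-bla HepG2 cells treated with compounds for 16 h at 37C; this counter screen measures viability as intracellular ATP by CellTiter-Glo luminescence after 30 min at room temperature.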

Assay [4] can be described thus: qHTS Assay for Identifying Gametocytocidal Compounds (AID 743244). Further: potency means the concentration at half of the fitted maximal effect.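 On max response: on the % scale 0 is the no-effect control and ±100 the full control effect; actives lower the fluorescent signal which means gametocytes are killed.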 The settings on record: P. falciparum 3D7 stage III-V gametocytes, alamarBlue, 72 h; max response: stronger effect = lower value. The procedure, abridged:
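Viability read-out was resazurin reduction (alamarBlue, 24 h) measured at Ex 525/Em 598 nm. Beforehand, late-stage (III-V) 3D7 P. falciparum gametocytes at 20,000 cells/well were incubated with compound 72 h at 37C under 5% CO2.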

The nature of assay [5]: qHTS assay for cell viability of HEK293 cells (AID 743288). Further: nearly all actives have a fitted effect of over 50% in size. Further: potency means the concentration at half of the fitted maximal effect. On max response: on the % scale 0 is the no-effect control and ±100 the full control effect. The settings on record: ATP luminescence (CellTiter-Glo), 18 h; max response: stronger effect = lower value. The procedure, abridged:
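Total intracellular ATP, measured with a luciferase-coupled reagent, indicates the number of viable HEK293 cells. Exposure to test chemicals lasts 18 h at 37 C in 1,536-well format at 2,000 cells/well.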

Assay [6] in a line: qHTS assay for cell viability of the p53RE-bla HCT-116 cell line (AID 743292). Further: nearly all actives have a fitted effect of over 55% in size. Further: potency means the concentration at half of the fitted maximal effect. The procedure, abridged:
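Compound-exposed HCT-116 (p53RE-bla) cells, 4,000 per well, were kept 16 h at 37 C following a 5 h preincubation. Cell number was estimated from total ATP by CellTiter-Glo luminescence read after 30 min at room temperature.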

The nature of assay [7]: qHTS for Activators of Parkin Expression: LOPAC Validation Assay (NLuc Reporter) (AID 720572; further: potency means the concentration at half of the fitted maximal effect). The procedure, abridged:
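Neuronal cells with a Parkin promoter-driven FLuc/NLuc coincidence reporter were treated 24 h at 37 C in 7-point dose response (LOPAC). NLuc luminescence read after FLuc; signals normalized to DMSO and positive control (100%).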

A short description of assay [8]: qHTS for Activators of Parkin Expression: LOPAC Validation Assay (FLuc Reporter) (AID 720573;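 further: 0% = DMSO and 100% = positive control compounds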). The procedure, abridged:
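FLuc signal from Parkin-promoter coincidence reporter neuronal cells, normalized to DMSO and positive control (100%). Cells (1,500/well) pre-incubated 24 h, then exposed to LOPAC compounds in 7-point dose response for 24 h at 37 C, 5% CO2.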

Assay [9] deals with T1, Hexokinase-4 (Homo sapiens) + Glucokinase regulatory protein (Homo sapiens) (UniProt P35557+Q14397). The experiment in a line: qHTS assay for inhibitors of recombinant human GCK-GKRP interaction: Diaphorase-coupled assay (AID 743205). The procedure, abridged:
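A kinetic fluorescence read (Ex 525/Em 590 nm, every minute for 30 minutes) tracked resorufin from a G6PDH-diaphorase coupled GCK reaction. It contained 10 nM GST-GCK, 10 nM FLAG-GKRP, 5 mM glucose, 0.4 mM ATP in Hepes pH 7.6. Normalized to with/without-enzyme DMSO controls.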

The target in assay [10] is T1, Hexokinase-4 (Homo sapiens) + Glucokinase regulatory protein (Homo sapiens). The experiment in a line: qHTS assay for inhibitors of recombinant human GCK-GKRP interaction: ADP-Glo assay (AID 743206).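 Further: plate controls were DMSO plus enzyme for no effect and no enzyme for full effect.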 The procedure, abridged:
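GST-GCK and FLAG-GKRP (15 nM each in the dispensed mix, with 2 uM S6P) react with 0.4 mM ATP and 5 mM glucose (final) in Hepes pH 7.6 for 60 min at room temperature. ADP is measured by ADP-Glo luminescence.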

Assay [11] has the same target. The experiment in a line: qHTS assay for inhibitors of recombinant human GCK-GKRP interaction: HTRF assay (AID 743207).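 Further: 0% = DMSO with GCK present and -100% = DMSO wells lacking GCK.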 The procedure, abridged: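 After 60 min equilibration at room temperature with anti-FLAG XL665 and anti-GST antibodies, FRET ratio (665/615 nm, excitation 320 nm) was read. Proteins: GST-GCK and FLAG-GKRP, each 5 nM, plus 2 uM S6P, pH 7.1 buffer; GCK-free wells define minimum signal.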

Assay [12] is described as follows: qHTS profiling for inhibitors of Plasmodium falciparum (3D7) proliferation (AID 743322).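 Further: infected erythrocytes exposed to compound for 72 h before lysis; 100% = DMSO vehicle wells and 0% = 0.29 µM artemisinin.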 Particulars: P. falciparum 3D7 proliferation; at 28.7 µM (top of the series) unless noted. The procedure, abridged:
(§1)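 Erythrocytes infected with P. falciparum (0.3% parasitemia, 2.5% hematocrit) incubated with compounds 72 h at 37 C, 5% CO2. Lysis with saponin/Triton buffer containing SYBR Green I, overnight at room temperature in the dark; DNA fluorescence (485/535 nm) normalised to 0.29 uM artemisinin and DMSO.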

Assay [13] is described as follows: qHTS profiling for inhibitors of Plasmodium falciparum (DD2) proliferation (AID 743323; call rule not given here). Particulars: lower = more inhibition; at 28.7 µM (top of the series) unless noted. The procedure, abridged: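 P. falciparum Dd2-infected erythrocytes (0.3% parasitemia, 2.5% hematocrit) exposed 72 h at 37 C, 5% CO2. Lysis with SYBR Green, overnight at room temperature, fluorescence 485/535 nm; normalized to 0.29 uM artemisinin and DMSO.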

The nature of assay [14]: qHTS profiling for inhibitors of Plasmodium falciparum (HB3) proliferation (AID 743324).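 Further: 100% = DMSO vehicle wells and 0% = artemisinin-treated control wells.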 The settings on record: Plasmodium falciparum HB3 blood-stage proliferation; at 28.7 µM (top of the series) unless noted. The procedure, abridged:
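P. falciparum HB3 grown in erythrocytes (0.3% parasitemia, 2.5% hematocrit final) with compound for 72 h at 37 C, 5% CO2. Parasite DNA detected by SYBR Green after saponin/triton lysis overnight; normalized to 0.29 uM artemisinin and DMSO.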

A short description of assay [15]: qHTS profiling of the MIPE4 collection as inhibitors of Plasmodium falciparum (3D7) proliferation (AID 743344; call rule not given here;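 further: scaled between DMSO vehicle wells and 0.29 µM artemisinin as full inhibition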). Particulars: P. falciparum 3D7 in erythrocytes, SYBR Green DNA fluorescence, 72 h; at 28.5 µM (top of the series). The procedure, abridged: as §1
Assay [16] is described as follows: qHTS profiling of the MIPE4 collection as inhibitors of Plasmodium falciparum (DD2) proliferation (AID 743345; call rule not given here). The settings on record: P. falciparum Dd2 in erythrocytes, SYBR Green DNA, 72 h; at 28.5 µM (top of the series). The procedure, abridged:
as §1

Assay [17] is described as follows: qHTS profiling of the MIPE4 collection as inhibitors of Plasmodium falciparum (DD2) proliferation (Rep 2) (AID 743346; call rule not given here). The settings on record: P. falciparum Dd2 in erythrocytes, SYBR Green DNA, 72 h; at 28.5 µM (top of the series). The procedure, abridged:
as §1

A short description of assay [18]: qHTS profiling of the MIPE4 collection as inhibitors of Plasmodium falciparum (HB3) proliferation (AID 743347; call rule not given here;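 further: plate controls were DMSO vehicle wells for no effect and artemisinin wells for full effect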). The settings on record: P. falciparum HB3 in erythrocytes, SYBR Green DNA, 72 h; at 28.5 µM (top of the series). The procedure, abridged: as §1

T1 sequence (P35557 whole entry, looked up): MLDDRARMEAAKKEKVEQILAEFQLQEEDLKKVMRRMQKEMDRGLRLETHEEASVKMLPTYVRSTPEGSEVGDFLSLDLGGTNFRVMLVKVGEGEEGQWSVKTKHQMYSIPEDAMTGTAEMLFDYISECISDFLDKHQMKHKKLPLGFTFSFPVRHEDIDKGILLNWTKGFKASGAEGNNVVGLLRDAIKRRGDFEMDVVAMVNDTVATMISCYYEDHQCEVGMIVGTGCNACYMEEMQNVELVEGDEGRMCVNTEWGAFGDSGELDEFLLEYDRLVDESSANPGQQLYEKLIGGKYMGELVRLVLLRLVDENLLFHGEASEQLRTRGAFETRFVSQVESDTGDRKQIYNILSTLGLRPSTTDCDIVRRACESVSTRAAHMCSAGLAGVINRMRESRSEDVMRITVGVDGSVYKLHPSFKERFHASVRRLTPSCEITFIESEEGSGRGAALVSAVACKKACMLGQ
T1 sequence (Q14397 whole entry, looked up): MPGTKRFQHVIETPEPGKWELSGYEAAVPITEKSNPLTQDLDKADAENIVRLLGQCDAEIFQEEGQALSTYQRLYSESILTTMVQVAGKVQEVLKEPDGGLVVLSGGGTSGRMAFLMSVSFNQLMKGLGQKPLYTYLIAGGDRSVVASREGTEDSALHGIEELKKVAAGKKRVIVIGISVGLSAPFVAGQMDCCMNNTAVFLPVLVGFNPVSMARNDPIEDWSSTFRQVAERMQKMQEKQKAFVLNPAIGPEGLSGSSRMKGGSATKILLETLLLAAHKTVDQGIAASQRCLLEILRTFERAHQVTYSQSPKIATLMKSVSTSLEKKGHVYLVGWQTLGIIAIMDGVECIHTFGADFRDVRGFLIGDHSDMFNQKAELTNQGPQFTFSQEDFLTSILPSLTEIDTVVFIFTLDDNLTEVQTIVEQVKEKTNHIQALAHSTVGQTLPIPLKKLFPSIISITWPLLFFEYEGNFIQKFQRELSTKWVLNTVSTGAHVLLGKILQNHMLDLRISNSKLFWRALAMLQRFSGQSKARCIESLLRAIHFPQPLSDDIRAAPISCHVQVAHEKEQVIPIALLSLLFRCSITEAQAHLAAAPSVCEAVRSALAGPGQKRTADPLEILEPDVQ

In the case of `Nc1ccc(O)c(C(=O)O)c1`, the Potency entry in assay [1], in [2] and in assay [6] was “inactive” throughout. In addition, the max response in assay [3] was -2.51% (inactive) and -1.43% (inactive); in [4], 11.4% (inactive); in assay [5], -0.669% (inactive) and -7.83% (inactive).
Turning to `S=c1[nH]c2ccccc2s1`, the Potency result in [1], in assay [2] and in assay [6] was “inactive” in each case. Further, the max response is -14.2% (inactive) and -2.08% (inactive) in assay [3]; 3.04% (inactive) and -5.55% (inactive) in assay [5].
Regarding `NC[C@@H]1O[C@H](C23CC4CC(CC(C4)C2)C3)Cc2c1ccc(O)c2O`, the Potency entry in assay [7], in assay [8], in assay [10] and in assay [11] was “inactive” each time. Also, the result in [9] was inactive. For the same compound, in assay [4], the Potency was 1 µM (active).
`N=C1N=C(N)c2cc3ccccc3cc21`: the Potency result in [1] is “inactive”. Besides, the Potency in assay [2] is 42.2 µM (active); in assay [5], 44.7 µM (active); in [6] it was 50.1 µM (active). In assay [3], the max response is -12.6% (inactive).
Turning to `NCCCCCCCCCCN`, the Potency result in assay [7], in assay [8], in assay [10] and in [11] was “inactive” throughout. In [9], the outcome was inactive. Besides, the max response in assay [4] is 2.17% (inactive).
Consider `CNC(=O)[C@H]1O[C@@H](n2cnc3c(NCc4cccc(I)c4)ncnc32)[C@H](O)[C@@H]1O`, for which the Potency result in assay [7], in assay [8] and in assay [10] was “inactive” throughout. The outcome in assay [9] was inactive. The max response in assay [4] is 55.6% (inactive).
For `OCC1O[C@H]([S-])[C@H](O)[C@@H](O)[C@@H]1O.[Au+]` (stereo not given in full), the Potency in [7] was 16.4 µM (active); in [4], 2.82 µM (active). Moreover, the Potency entry in assay [8] and in assay [10] was “inactive” in each case. Also, the outcome in assay [9] was inactive.
Take `CCCCCCCCCCCCCCCC(=O)OC(C)C`: the Potency entry in assay [1] and in assay [6] was “inactive” in each case. Further, the max response in [3] was -10.7% (inactive); in assay [4], 3.03% (inactive); in assay [5], -7.13% (inactive).
Regarding `CNc1ncnc2c1ncn2[C@@H]1O[C@H](CO)[C@@H](O)[C@H]1O`, the Potency result in [7], in [8], in assay [10] and in [11] was “inactive” in each case. The outcome in assay [9] was inactive. Moreover, in [4], the max response is 31.8% (inactive).
On to `CC(C)CC(NP(=O)(O)O[C@@H]1O[C@@H](C)[C@H](O)[C@@H](O)[C@H]1O)C(=O)NC(Cc1c[nH]c2ccccc12)C(=O)O` (stereo not given in full), for which the Potency result in assay [7], in assay [8] and in assay [10] was “inactive” each time. Further, the result in assay [9] was inactive. The max response in [4] was 18.7% (inactive).
For the compound `CC(C)OC(=O)c1cc(C(=O)OC(C)C)cc([N+](=O)[O-])c1`, the Potency result in [1] and in [6] was “inactive” throughout. Besides, the values for the max response in assay [3], in assay [4] and in assay [5] were -4.4% (inactive), 4.99% (inactive) and -14.7% (inactive), respectively.
For `COc1cc(CNC(=O)CCCC/C=C/C(C)C)ccc1O`, the Potency entry in [2] was “inactive”.
On to `Nc1ccc([N+](=O)[O-])cc1O`, for which the Potency result in assay [2] is “inactive”.
In assay [12], `COc1cc(NC(C)CCCN)c2ncccc2c1` (stereo not given) displayed a remaining parasite growth % (stronger effect = lower value) of 4.3% [at 9.63 µM]. The compound also returned an activity, percent of control in [13] of 2.77% [at 9.63 µM]. Besides, the remaining proliferation (% of control), lower = more inhibition in [14] amounted to 6.48% [at 9.63 µM]. Besides, the parasite growth, % of DMSO control in assay [15] worked out at 7.16%. In addition, the parasite growth remaining, % of DMSO control (lower = more inhibition) in [16] was 8.84%. This compound also returned a parasite growth, % of control (lower = inhibition) in [17] of 15.5%. In assay [18], this compound displayed a growth, % of control of 8.75%.
In [12], `C=CCc1cccc(/C=N/NC(=O)CN2CCN(Cc3ccccc3)CC2)c1O` yielded a remaining parasite growth % (stronger effect = lower value) of 16.2%. The compound also gave an activity, percent of control in assay [13] of 11.8%. Also, the remaining proliferation (% of control), lower = more inhibition in [14] was 9.08%.
On to `COC(=O)C1=C(C)NC(C)=C(C(=O)OCC(C)C)C1c1ccccc1[N+](=O)[O-]` (stereo not given), for which the parasite growth, % of DMSO control in assay [15] came out at 5.69%. For the same compound, the parasite growth remaining, % of DMSO control (lower = more inhibition) in assay [16] was 15%. Also, the parasite growth, % of control (lower = inhibition) in assay [17] was 8.98%. The same compound gave a growth, % of control in [18] of 9.44%.
